Screening results deposited in PubChem BioAssay by Broad Institute.
aSyn UTR act = Activators working through SNCA 5'UTR binding (MLPCN). AID 1814. 7.1% of 300,000 active. alpha-synuclein 5'UTR reporter, activators screen. activity score, % (tested at 7.5 µM), hits read low; in the data active means activity score below about -60%
Numbers without * were called inactive. Only a sample is shown.

SMILES	aSyn UTR act
Cc1cc(NC(=O)CSc2ccc(-c3nc4cc(C)c(C)cc4[nH]3)cn2)no1	-100*
Cc1ccc(NC(=O)c2scc3c2CCCC3)cc1	-90*
c1ccc2nc3c(nc2c1)OCC1CCCCN31 (configuration not stated)	-91*
COC(=O)/C(=C/Nc1cccc2ccccc12)[N+](=O)[O-]	-68*
COc1cc(/C=C/c2ccc3c(Br)cc(Br)c(O)c3n2)ccc1O	65
O=C(NCCC1=CCCCC1)c1cnccn1	-114*
Cc1ccc(SCCSc2nc(C)cc(=O)[nH]2)cc1	-133*
Cc1ccc(-c2nc3ccccc3s2)cc1NC(=S)NC(=O)c1ccccc1	-116*
O=C1C(C=Nc2ccc(F)cc2)=C(O)c2ccccc21	-214*
CC(C)(C)C(=O)Nc1ccc(-c2cc3cc(Cl)ccc3o2)cc1	-124*
CCOC(=O)N/N=C1\CCc2ccccc21	-102*
CC(=O)c1ccc(NC(=O)CCOc2cc(C)ccc2C)cc1	-91*
Cc1ccc2c(Cl)c(C(=O)Nc3cccnc3)sc2c1	-73*
Cc1ccc(NC(=O)c2ccc(N/N=C/c3cccc(O)c3)c([N+](=O)[O-])c2)cc1	42
Cc1ccc2nc(N3C(=O)C(O)=C(C(=O)c4ccco4)C3c3cccs3)sc2c1 (configuration not stated)	-187*
COc1ccc(NC(=O)c2cccc(OS(=O)(=O)N(C)C)c2)cc1	-116*
O=C(O)c1ccc(N/N=C/C2=Cc3ccccc3OC2)cc1	-136*
C=CCS/C(N)=N\N=C\c1c(O)ccc2ccccc12	-195*
O=C(Nc1cccc(F)c1)N1CC=C(c2ccc(Cl)cc2)CC1	-110*
Cc1cnc(NC(=O)Nc2ccc(Cl)cc2)s1	-187*
COc1ccc(CSc2nnc(C)s2)cc1F	-127*
COC(=O)CCC(=O)c1oc2ccc(OC)cc2c1N	-62*
CCNc1ccccc(-c2ccc3ccccc3n2)c1=O	-186*
c1ccc(COc2ccc(-c3csnn3)cc2)cc1	-185*
NC(=O)c1ccccc1OCCOc1ccc(Br)cc1	-63*
SMILES	aSyn UTR act
CSc1ccccc1NC(=O)c1cc(-c2ccc3c(c2)OCO3)on1	-128*
CCOC(=O)c1cnc(Nc2nc3ccccc3o2)nc1C	86
Cc1c(NC(=O)Nc2cccs2)cccc1[N+](=O)[O-]	-71*
CN(C)c1ccc(CNc2ncc(Br)cc2Br)cc1	-98*
CC(C)CC[n+]1ccccc1/C=C/c1ccc(N(C)C)cc1	79
c1ccc(CSc2nc3ccccc3[nH]2)cc1	-116*
CCCCOc1cccc(-c2cc(C(=O)NNC(=S)NCC)c3ccccc3n2)c1	-69*
O=C1CC(c2cc(-c3ccccc3)no2)C1	-99*
C=CCn1cc(/C=N/Nc2nc3ccccc3[nH]2)c2ccccc21	-195*
O=C(CSc1ccccn1)Nc1ccc2ccccc2c1	-159*
CCOC(=O)/C(C#N)=C\C=C1C=CN(C)C=C1	-150*
COc1ccc2cc(-c3ccccc3)ncc2c1	-65*
CC(C)(C)c1ccc(Cn2c(=N)n(CC(O)c3ccco3)c3ccccc32)cc1 (configuration not stated)	101
CN(C)c1ccc(C2C3CCCc4ccccc4C3=NN2C)cc1 (configuration not stated)	-134*
CCN(CC)c1ccc(NC(=S)NCC2CCCO2)cc1 (configuration not stated)	-83*
COc1ccc(C(CNC(=O)c2sccc2C)N2CCOCC2)cc1 (configuration not stated)	-70*
O=C(CSc1n[nH]c(-c2ccccn2)n1)Nc1ccc(F)cc1	73
C=CCn1c(NC(=O)c2ccc(C)cc2)nc2ccccc21	-111*
COc1ccccc1C(=O)CC(=O)c1ccccc1	-114*
Cc1cccc(NC(=O)c2cc(-c3cc(Cl)ccc3O)n[nH]2)c1	-224*
O=C(CSc1nnc(NC2CCCCC2)s1)Nc1ccc2c(c1)C(=O)c1ccccc1C2=O	-121*
Cc1nc(-c2ccc(C(=O)Nc3cccc(Br)c3)cc2)cs1	-143*
COc1cc(C#CC#CCN2CCCCC2)ccc1O	-81*
COc1ccc(CNc2ccc(Br)cc2)cc1	-112*
CSCc1ccc(C(=O)NCCSc2ccc(Br)cc2)cc1	-96*
SMILES	aSyn UTR act
O=Cc1cc2cc3c(cc2nc1Cl)OCCO3	-62*
Nc1nc(-c2ccc(Br)cc2)cs1	-99*
Cc1nn(-c2cccc(C(F)(F)F)c2)c(Cl)c1/C=N/Nc1cccc(C(=O)O)c1	-108*
CCc1nc2oc3ccccc3c(=O)c2cc1C(=O)OC	-156*
Cc1ccccc1C(=O)N/N=C/c1ccsc1C	-148*
Cc1ccc(C(=O)NC2CCC(C)CC2)s1 (configuration not stated)	-92*
N/C(=N\OC(=O)c1ccc(Cl)cc1)c1ccc(Cl)cc1	-122*
Nc1ccc2nc3c(=O)n(C4CCCCC4)c(=O)[nH]c3nc2c1	-130*
Cc1ccc(-n2nnc(-c3cc4ccccc4n3C)n2)cc1	-88*
Cc1ccc(-c2csc(/C(C#N)=C(\O)CCl)n2)cc1	-96*
CC(C)Oc1ccc(C(=O)NCc2cccs2)cc1	-85*
Cn1c(C(=O)N/N=C/c2ccccc2)cc2ccccc21	-108*
NS(=O)(=O)c1ccc(N=Nc2ccc(O)c3ncccc23)cc1	64
C/C(N)=C(/C#N)C(=O)CSc1nnc(Nc2cccc(C)c2)s1	-180*
C#Cc1ccc2c(c1)COc1c3ccccc3nn1-2	-89*
CCc1cc2c(=O)c(-c3nc(C)cs3)coc2cc1O	-145*
Cc1ccc(NC(=O)c2cc(-c3ccccc3O)n[nH]2)cc1Cl	-110*
Cc1cc(C)cc(NC(=O)N2CCc3ccccc3C2)c1	-111*
CC(=O)Nc1nnc(-c2ccc3c(c2)CCCC3)o1	-67*
CN(C)S(=O)(=O)c1ccc(C(=O)Nc2ccc3c(c2)CCC3)cc1	-93*
CCCNC(=O)c1cc(-c2ccco2)on1	-335*
COC(=O)CN(C)C(=O)c1ccc2nc(Cc3cccc(Cl)c3)oc2c1	-109*
O=C(O)c1ccc(-c2ccc(-c3ccccc3)cc2)s1	64
CC(C)c1ccc(NCCC(=O)c2cccs2)cc1	-217*
N#C/C(=C\c1c(Cl)cccc1Cl)c1nc2ccccc2[nH]1	-64*
SMILES	aSyn UTR act
COC(=O)c1ccc(C(=O)N=c2sccn2C)cc1	-148*
Nc1c(Br)cc2oc(-c3ccccc3)nc2c1Br	-179*
COC1=C(C)C(O)=C(C(=O)/C=C/c2ccccc2)C(=O)C1(C)C	-104*
N/C(=N\OC(=O)COc1ccccc1)c1ccccn1	-69*
CCCCCCCC(=O)Oc1ccc(C(=O)Nc2cc(C)on2)cc1	-93*
O=C(O)c1ccc(-c2noc(-c3ccccc3Cl)n2)cc1	-97*
COc1ccc(OC)c(NC(=O)c2nc3ccccc3s2)c1	-168*
O=C(COc1cc(Cl)c(Cl)cc1Cl)Nc1cccc(O)c1	-90*
O=C(Cn1cc(SCc2cccc(Cl)c2)c2ccccc21)N1CCOCC1	-153*
c1ccc(-n2ncc3c2ncn2nc(-c4ccco4)nc32)cc1	-131*
Nc1ccc(Nc2nc(-c3cc4ccccc4oc3=O)cs2)cc1	-200*
Fc1ccc(CO/N=C2\CCCc3nonc32)cc1	-91*
